Reference: the supplement of paper PMC6555819

Legend:
Assay in all cases: PBM binding z-score (relative to random genomic background probes); higher = stronger binding; sequences stand for … in GC…GCGATTGACAGCGTAGAATGAAGG
[1] = system: FXR:RXRa (NR concentration 270 nM, RXRa partner concentration 90 nM)
Outline: (§1)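 Binding z-scores were set against random background probes. The data came from custom Agilent 4×180K protein-binding microarrays carrying double-stranded probes with 34-nt variable regions, incubated 1 h with ligand-free nuclear receptor dimers. Partner-specific antibodies detected binding, and scanned fluorescence was regression-normalized.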

[2] = system: LXRa:RXRa (NR concentration 270 nM, RXRa partner concentration 90 nM)
Outline: as §1

[3] = system: LXRa homodimer (NR concentration 270 nM)
Outline: as §1

[4] = system: LXRb:RXRa (NR concentration 270 nM, RXRa partner concentration 90 nM)
Outline: as §1

[5] = system: LXRb homodimer (NR concentration 270 nM)
Outline: as §1

[6] = system: PPARa:RXRa (NR concentration 270 nM, RXRa partner concentration 90 nM)
Outline: as §1

[7] = system: PPARg:RXRa (NR concentration 180 nM, RXRa partner concentration 90 nM)
Outline: as §1

[8] = system: PPARg:RXRa 270nM:90nM, anti-RXR (NR concentration 270 nM, RXRa partner concentration 90 nM)
Outline: as §1

[9] = system: PPARg:RXRa 30nM:10nM, anti-RXR (NR concentration 30 nM, RXRa partner concentration 10 nM)
Outline: as §1

[10] = system: PPARg:RXRa 90nM:30nM, anti-RXR (NR concentration 90 nM, RXRa partner concentration 30 nM)
Outline: as §1

[11] = system: PPARg:RXRa DBDmut IVT, anti-RXR (DBD mutation: RXRa K156A/R161A, NR concentration 270 nM, RXRa partner concentration 90 nM)
Outline: as §1

[12] = system: PPARg:RXRa IVT, anti-PPARg (NR concentration 270 nM, RXRa partner concentration 90 nM)
Outline: as §1

[13] = system: PPARg DBDmut:RXRa IVT, anti-PPARg (DBD mutation: PPARg1 K132A/R137A, NR concentration 270 nM, RXRa partner concentration 90 nM)
Outline: as §1

[14] = system: PPARg DBDmut IVT, anti-PPARg (DBD mutation: PPARg1 K132A/R137A, NR concentration 270 nM)
Outline: as §1

[15] = system: PPARg homodimer (NR concentration 180 nM)
Outline: as §1

[16] = system: PXR:RXRa (NR concentration 270 nM, RXRa partner concentration 90 nM)
Outline: as §1

[17] = system: PXR homodimer (NR concentration 270 nM)
Outline: as §1

[18] = system: RARa:RXR (NR concentration 270 nM, RXRa partner concentration 90 nM)
Outline: as §1

[19] = system: RARa homodimer (NR concentration 270 nM)
Outline: as §1

[20] = system: RARb:RXRa (NR concentration 270 nM, RXRa partner concentration 90 nM)
Outline: as §1

CCTGCTAGGTCAATGGTCCGCTAAAGCAGCTCGC
PBM binding z-score [1]: 2.77
PBM binding z-score [2]: 2.19
PBM binding z-score [3]: -0.135
PBM binding z-score [4]: 1.19
PBM binding z-score [5]: -0.102
PBM binding z-score [6]: 2.6
PBM binding z-score [7]: 2.12
PBM binding z-score [8]: 2.94
PBM binding z-score [9]: 0.46
PBM binding z-score [10]: 1.87
PBM binding z-score [11]: 4.03
PBM binding z-score [12]: 3.49
PBM binding z-score [13]: -0.758
PBM binding z-score [14]: -0.248
PBM binding z-score [15]: 0.967
PBM binding z-score [16]: 0.521
PBM binding z-score [17]: -0.206
PBM binding z-score [18]: 1.27
PBM binding z-score [19]: -0.566
PBM binding z-score [20]: 3.68

TCGCGTAGGTTACCAATGGGGCATTCAGCTTTCT
PBM binding z-score [1]: -0.205
PBM binding z-score [2]: 1.54
PBM binding z-score [3]: -0.559
PBM binding z-score [4]: 1.01
PBM binding z-score [5]: -0.67
PBM binding z-score [6]: 0.898
PBM binding z-score [7]: -0.342
PBM binding z-score [8]: 0.743
PBM binding z-score [9]: 1.41
PBM binding z-score [10]: 0.958
PBM binding z-score [11]: 1.28
PBM binding z-score [12]: 0.245
PBM binding z-score [13]: -1.11
PBM binding z-score [14]: -0.793
PBM binding z-score [15]: -0.721
PBM binding z-score [16]: 0.0701
PBM binding z-score [17]: -1.03
PBM binding z-score [18]: 0.355
PBM binding z-score [19]: -1.2
PBM binding z-score [20]: 1.05

CTAACAAGGTGAACAAGGTCGTTGATTACTATTC
PBM binding z-score [1]: 1.46
PBM binding z-score [2]: 1.2
PBM binding z-score [3]: 0.00841
PBM binding z-score [4]: 1.71
PBM binding z-score [5]: -0.084
PBM binding z-score [6]: 2.7
PBM binding z-score [7]: 1.75
PBM binding z-score [8]: 1.73
PBM binding z-score [9]: 0.38
PBM binding z-score [10]: 1.18
PBM binding z-score [11]: 4.02
PBM binding z-score [12]: 3.71
PBM binding z-score [13]: 0.498
PBM binding z-score [14]: 0.744
PBM binding z-score [15]: 0.877
PBM binding z-score [16]: 2.67
PBM binding z-score [17]: 1.4
PBM binding z-score [18]: 2.21
PBM binding z-score [19]: 0.514
PBM binding z-score [20]: 2.27

ATCTCTAGGTAAAAGGTCAGTGAATCCCGAGGAT
PBM binding z-score [1]: 3.03
PBM binding z-score [2]: 3.55
PBM binding z-score [3]: 1.43
PBM binding z-score [4]: 3.07
PBM binding z-score [5]: 1.09
PBM binding z-score [6]: 6.09
PBM binding z-score [7]: 9.92
PBM binding z-score [8]: 8.92
PBM binding z-score [9]: 8.03
PBM binding z-score [10]: 9.78
PBM binding z-score [11]: 3.67
PBM binding z-score [12]: 5.64
PBM binding z-score [13]: 1.49
PBM binding z-score [14]: 2.13
PBM binding z-score [15]: 2.81
PBM binding z-score [16]: 3.49
PBM binding z-score [17]: 0.63
PBM binding z-score [18]: 4.68
PBM binding z-score [19]: 1.9
PBM binding z-score [20]: 4.56

ATATGTAGGTTATCGGGGCATTCAGTTTGCGCAT
PBM binding z-score [1]: 1.18
PBM binding z-score [2]: 1.49
PBM binding z-score [3]: 0.936
PBM binding z-score [4]: 2.57
PBM binding z-score [5]: 1.81
PBM binding z-score [6]: 3.95
PBM binding z-score [7]: 5.76
PBM binding z-score [8]: 5
PBM binding z-score [9]: 2.48
PBM binding z-score [10]: 4.06
PBM binding z-score [11]: 7.24
PBM binding z-score [12]: 7.25
PBM binding z-score [13]: 3.45
PBM binding z-score [14]: 3.12
PBM binding z-score [15]: 2.07
PBM binding z-score [16]: 1.72
PBM binding z-score [17]: 3
PBM binding z-score [18]: 1.04
PBM binding z-score [19]: 1.6
PBM binding z-score [20]: 1.7

ATATGTAGGTTATCGGGTAATTCAGTTTGCGCAT
PBM binding z-score [1]: 0.917
PBM binding z-score [2]: 1.31
PBM binding z-score [3]: 1.01
PBM binding z-score [4]: 1.33
PBM binding z-score [5]: 0.955
PBM binding z-score [6]: 3.5
PBM binding z-score [7]: 5.49
PBM binding z-score [8]: 5.19
PBM binding z-score [9]: 2.91
PBM binding z-score [10]: 4.5
PBM binding z-score [11]: 7.14
PBM binding z-score [12]: 7.39
PBM binding z-score [13]: 1.87
PBM binding z-score [14]: 2.29
PBM binding z-score [15]: 2.19
PBM binding z-score [16]: 1.23
PBM binding z-score [17]: 1.15
PBM binding z-score [18]: 1.11
PBM binding z-score [19]: 1.97
PBM binding z-score [20]: 1.02

GATACAGGGTCCAGGCCAGAGTACGCGTATTGAT
PBM binding z-score [1]: -0.251
PBM binding z-score [2]: -0.534
PBM binding z-score [3]: -0.485
PBM binding z-score [4]: -0.738
PBM binding z-score [5]: -0.692
PBM binding z-score [6]: -0.292
PBM binding z-score [7]: 0.664
PBM binding z-score [8]: -0.347
PBM binding z-score [9]: -0.488
PBM binding z-score [10]: -0.478
PBM binding z-score [11]: -0.66
PBM binding z-score [12]: -0.0913
PBM binding z-score [13]: -0.12
PBM binding z-score [14]: -0.0353
PBM binding z-score [15]: 0.34
PBM binding z-score [16]: -0.441
PBM binding z-score [17]: -0.03
PBM binding z-score [18]: -0.412
PBM binding z-score [19]: -0.345
PBM binding z-score [20]: 0.355

TGAATGAGGTTAGAGATCAGGGAACGTGGCGTCG
PBM binding z-score [1]: 0.893
PBM binding z-score [2]: 0.556
PBM binding z-score [3]: -0.223
PBM binding z-score [4]: 0.296
PBM binding z-score [5]: 0.27
PBM binding z-score [6]: 2.47
PBM binding z-score [7]: 2.82
PBM binding z-score [8]: 4.06
PBM binding z-score [9]: 2.73
PBM binding z-score [10]: 4.07
PBM binding z-score [11]: 0.771
PBM binding z-score [12]: 2.14
PBM binding z-score [13]: 0.576
PBM binding z-score [14]: 0.367
PBM binding z-score [15]: 0.476
PBM binding z-score [16]: 0.397
PBM binding z-score [17]: -0.359
PBM binding z-score [18]: 1.29
PBM binding z-score [19]: -0.00359
PBM binding z-score [20]: 1.3
